This is an account of results in PubChem BioAssay (Tox21).

Values joined by “and” are separate entries in the source; they are usually repeats but may differ in a detail not shown here. Equal values may be shown once. Records with an inconclusive call do not appear. Active and inactive are the calls of the source. Calls come from the whole dose curve; as a rule, active = well fitted activation curve with a large enough effect in the repeat runs; inconclusive = weak or mixed curves; inactive = no such curve, though single readings can be large or run the other way.
% is set by controls: 0 for no effect and ±100 for the full control effect; potency is the fitted concentration of half-maximal effect.

Sequence of Nuclear receptor subfamily 1 group I member 2 (Homo sapiens) (O75469 whole entry, looked up): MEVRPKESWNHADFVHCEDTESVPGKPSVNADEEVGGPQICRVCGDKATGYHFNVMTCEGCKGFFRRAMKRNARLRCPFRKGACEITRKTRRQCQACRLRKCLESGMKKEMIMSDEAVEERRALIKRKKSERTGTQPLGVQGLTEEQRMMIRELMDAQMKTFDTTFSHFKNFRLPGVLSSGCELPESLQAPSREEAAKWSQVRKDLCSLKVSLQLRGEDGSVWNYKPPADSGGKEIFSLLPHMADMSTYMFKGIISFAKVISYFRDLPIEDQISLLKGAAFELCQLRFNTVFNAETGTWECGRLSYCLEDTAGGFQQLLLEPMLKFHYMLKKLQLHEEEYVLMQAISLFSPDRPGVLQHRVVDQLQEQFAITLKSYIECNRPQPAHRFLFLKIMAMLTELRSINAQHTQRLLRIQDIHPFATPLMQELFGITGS

The assay concerns the target Nuclear receptor subfamily 1 group I member 2 (Homo sapiens) (UniProt O75469). Put plainly: Human pregnane X receptor (PXR) small molecule agonists, qHTS assay (AID 1346982). Note: nearly all actives have a fitted effect of over 35% in size. The note with it: PXR-Luc HepG2, CYP3A4 luciferase reporter, 24 h; series mostly up to 92.4 µM; activation: at the top concentration. From the text:
National Center for Advancing Translational Sciences [NCATS]
NIH Chemical Genomics Center [NCGC]
U.S. Environmental Protection Agency [EPA]
National Institutes of Environmental Health Sciences [NIEHS]
National Toxicology Program [NTP]
The human pregnane X receptor (hPXR) regulates the expression of several drug metabolizing enzymes and induction of these proteins is a major mechanism for developing drug resistance in cancer. One such key enzyme catalyzing the drug metabolism is cytochrome P450 3A4 (CYP3A4). Changes in CYP3A4 expression affect drug metabolism, thereby reducing the therapeutic efficacy and altering toxicological response to a drug and which finally causes adverse drug interaction. To screen Tox21 libraries for compounds that activate hPXR-mediated CYP3A4 gene expression, PXR-Luc HepG2 cells were used.
PXR-Luc HepG2 cells were dispensed at 2,000 per well in 5uL of assay medium containing 5% charcoal-stripped FBS into white solid bottom 1536-well plates (Corning Life Sciences, Corning, NY) using a Multidrop Combi (Thermo Scientific, Waltham, MA) dispenser. The assay plates were incubated at 37 C and 5% CO2 for 5hr, and then 23nL of compounds dissolved in DMSO and positive control were transferred using a Pintool station (Wako, San Diego, CA). The assay plates were incubated at 37C and 5% CO2 for 24hr. For luciferase read, 4uL of ONE-Glo reagent (Promega Corporation, Madison, WI) was added to each well of the assay plates using Flying Reagent Dispenser (FRD, Aurora Discovery, San Diego, CA) and incubated the assay plates at room temperature for 30min. The luminescence signal was quantified using a ViewLux plate reader (Perkin Elmer, Shelton, CT).
In general terms: qHTS replaces the single test concentration by a dilution series.
Regarding `CC(C)(C)C1CCC(CC2=C(O)c3ccccc3C(=O)C2=O)CC1` (stereo not given), the Potency was 29.8 µM (active).

For the molecule `CCCCCCCCCCCC(=O)NCCCN(C)C`, the Potency was 24.3 µM (active).

Turning to `CCCCC(CC)COP(=O)(O)OCC(CC)CCCC` (stereo not given), the Potency was 61.3 µM (active) and 54.5 µM (active).

In the case of `CCN(C(=O)N(CC)c1ccccc1)c1ccccc1`, the Potency is 30.6 µM (active).

Regarding `Oc1ccc(N=Nc2ccccc2)cc1`, the Potency was 34.8 µM (active).

`CCN(CCC#N)c1ccc(N=Nc2c(Cl)cc([N+](=O)[O-])cc2Cl)cc1`: the Potency is 12.2 µM (active).

Turning to `Cc1cc(N)c(S(=O)(=O)O)cc1Cl`, the “activation” value was 9.27% (inactive).

Turning to `Oc1ccc(Cl)cc1Sc1cc(Cl)ccc1O`, the Potency was 27.3 µM (active).

In the case of `CC[C@H](c1ccc(O)cc1)[C@@H](CC)c1ccc(O)cc1`, the Potency was 61.1 µM (active).

For `Nc1ccc2c3c(cccc13)-c1ccccc1-2`, the Potency is 27.6 µM (active).

Regarding `COC(=O)c1cc(Cl)ccc1OC`, the “activation” value was -7.48% [at 42.5 µM] (inactive).

On to `CC(C)(C)NC(=O)[C@@H]1C[C@@H]2CCCC[C@@H]2CN1C[C@@H](O)[C@H](Cc1ccccc1)NC(=O)[C@H](CC(N)=O)NC(=O)c1ccc2ccccc2n1`, for which the Potency was 24.7 µM (active).

Consider `Nc1ccc(N)c2ccccc12`, for which the Potency is 8.63 µM (active).

For the molecule `CCCCCCCCNC(C)C(O)c1ccc(SC(C)C)cc1` (stereo not given), the “activation” value is -40.7% [at 42.5 µM] (inactive).

Regarding `CCN(CC)CCCC(C)Nc1c2ccc(Cl)cc2nc2ccc(OC)cc12` (stereo not given), the Potency was 5.96 µM (active).

For `CCCC/C=C/CCCCO`, the “activation” value was -3.93% (inactive).

`CCCCCCCCCCCCCCCC(=O)OC[C@H](O)[C@H]1OC(=O)C(O)=C1O`: the “activation” value was 15% (inactive).

As for `O=[N+]([O-])c1ccccc1Nc1ccccc1`, the Potency is 48.3 µM (active).

As for `Cc1cc(O)c2ccccc2c1O`, the “activation” value is -50.7% [at 42.5 µM] (inactive).

On to `CCCCCCCCCCn1cc[n+](CCCCCCCCCC)c1C`, for which the Potency was 7.7 µM (active).

On to `CC(C)n1nc(-c2cc3cc(O)ccc3[nH]2)c2c(N)ncnc21`, for which the Potency is 3.76 µM (active).

Consider `Cc1[nH]cnc1C[C@H]1CCc2c(C)c3ccccc3n2C1=O`, for which the Potency is 59.6 µM (active).

On to `Clc1ccc(C(Cn2ccnc2)OCc2ccc(Sc3ccccc3)cc2)c(Cl)c1` (stereo not given), for which the Potency is 26.6 µM (active).

On to `O=C(O)c1cc(O)c2c(c1)C(=O)c1cccc(O)c1C2=O`, for which the “activation” value was -6.28% (inactive).

As for `Fc1ccc([C@@H]2CCNC[C@H]2COc2ccc3c(c2)OCO3)cc1`, the “activation” value is -2.93% [at 42.5 µM] (inactive).

Consider `CCCCC(CC)CN=C(N)NC(N)=NCCCCCCN=C(N)NC(N)=NCC(CC)CCCC` (stereo not given), for which the “activation” value was -43.2% [at 42.5 µM] (inactive).

Take `CCCCCCCCCCCCCCCCCC[N+](C)(C)Cc1ccccc1`: the Potency is 1.55 µM (active).

In the case of `Cc1cc(=O)oc2cc(N(C)C)ccc12`, the Potency was 48.6 µM (active).

Regarding `COc1ccc(C(=O)/C(Br)=C\C(=O)O)cc1`, the Potency was 21.7 µM (active).

Turning to `CN1CCC(Nc2ncc3ncnc(Nc4ccc(F)c(Cl)c4)c3n2)CC1`, the Potency is 10.6 µM (active).

`CC1(C)CCC(C)(C)c2cc(C(=O)Nc3ccc(C(=O)O)cc3)ccc21`: the “activation” value is 18.1% (inactive).

`OCCCCCCCCCCCCBr`: the “activation” value is 3.68% (inactive).

For the molecule `Nc1nc2ccccc2n1Cc1ccc(F)cc1`, the Potency is 26.6 µM (active).

As to `O=C1C=CC(=O)N1`, the “activation” value is -30.7% (inactive).

With `CC(=O)N1CCN(c2ccc(OC[C@H]3CO[C@](Cn4ccnc4)(c4ccc(Cl)cc4Cl)O3)cc2)CC1`, the “activation” value is -55.7% (inactive).

For `CN(C)[C@@H]1C(=O)C(C(N)=O)=C(O)[C@@]2(O)C(=O)C3=C(O)c4c(O)ccc(Cl)c4[C@@H](O)[C@H]3C[C@@H]12`, the “activation” value was -11.2% [at 42.5 µM] (inactive).

Regarding `O=C(Oc1ccccc1)c1ccccc1C(=O)Oc1ccccc1`, the “activation” value was 7.88% (inactive).

Consider `CSc1cnc(C)cn1`, for which the “activation” value is -10% [at 240 µM] (inactive).

`CCCCCOC(=O)CCCC`: the “activation” value was 1.95% (inactive).

In the case of `N#CC1(c2ccc(F)cc2)CCC(=O)CC1`, the “activation” value is -5.18% [at 42.5 µM] (inactive).
